Source: PubChem BioAssay
An excerpt weighted towards active compounds, which were near 6.2% of everything screened.
RORg inh – blocks mouse ROR gamma transcriptional activity; P51450; Drosophila S2 Gal4-RORgamma UAS-luciferase reporter, 20 h; Potency, µM (doses to about 53.6 µM), for inactives: at the top dose activity change, negative = inhibition, hits mostly inhibitors; 310,000 tested, 5.4% active; further: nearly all actives have a fitted effect of over 60% in size
Target sequence (P51450 whole entry, looked up, the tested form may be a part): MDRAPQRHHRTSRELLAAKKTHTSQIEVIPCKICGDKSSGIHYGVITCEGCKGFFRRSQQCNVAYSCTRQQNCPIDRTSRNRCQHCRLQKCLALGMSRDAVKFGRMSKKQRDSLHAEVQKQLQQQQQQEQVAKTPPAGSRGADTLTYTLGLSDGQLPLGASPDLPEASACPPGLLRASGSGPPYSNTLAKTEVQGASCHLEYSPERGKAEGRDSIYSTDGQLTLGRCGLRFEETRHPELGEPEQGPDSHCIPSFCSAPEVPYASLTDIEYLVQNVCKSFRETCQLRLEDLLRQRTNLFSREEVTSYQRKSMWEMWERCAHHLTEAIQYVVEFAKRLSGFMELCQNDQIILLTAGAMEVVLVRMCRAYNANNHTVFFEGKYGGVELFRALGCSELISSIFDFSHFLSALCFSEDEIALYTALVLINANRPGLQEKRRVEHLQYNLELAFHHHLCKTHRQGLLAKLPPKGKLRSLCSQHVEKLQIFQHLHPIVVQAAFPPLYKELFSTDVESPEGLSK
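Drosophila Schneider cells stably carrying a metallothionein-driven Gal4 DBD–ROR gamma fusion and a UAS-Photinus luciferase reporter were exposed to compound for 1 hr, then induced with copper sulfate (700 uM final) for 20 hr at ambient temperature before luminescence reading.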
VP16 counter – counter-screen for ROR gamma inhibitors: Gal4-VP16 reporter. Drosophila S2 Gal4-VP16 UAS-luciferase, luminescence, 20 h. Potency, µM (doses to about 53.6 µM), for the others: at the top dose activity, negative = inhibition, hits mostly inhibitors. 310,000 tested, 3.5% active. AID 2546;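 further: Gal4-VP16 expression switched on by copper sulfate through the metallothionein promoter; nearly all actives have a fitted effect of over 50% in size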
KinaseGlo FLuc – counter-screen: inhibitors of Kinase-Glo firefly luciferase; Q27757; Kinase-Glo luciferase, ATP luminescence, 8 min; Potency, µM (titrated, usually from 38.3 µM), for inactives: at the highest dose activity change, negative = inhibition, actives largely listed as inhibitors; 200,000 tested, 0.28% active; AID 1379; further: nearly all actives have a fitted effect of over 60% in size
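Kinase-Glo luciferase light output from ATP and luciferin was measured with 10 uM ATP, within the enzyme's linear range. Buffer: 50 mM imidazole pH 7.2, 50 mM KCl, 7 mM MgCl2, 0.01% Tween 20, 0.05% BSA; luminescence read after 8 min at ambient temperature.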
* marks the source's active call; other numbers are inactive results; ? = inconclusive; · = no result shown; ! = not confirmed by another sample; [ ] = dose if it differs, or a comment. The call rests on the fitted dose curve; in most records, active means well fitted curve in the direction sought with a large enough effect; inconclusive means small, poorly fitted or top-dose-only effect, or another doubt; inactive means no such curve, though single readings can be large; an effect the other way counts as inactive or inconclusive. On the % scale 0 is the no-effect control and ±100 the full control effect; potency means the concentration at half of the fitted maximal effect.

SMILES	RORg inh	VP16 counter	KinaseGlo FLuc
CCn1c(=NC(=O)CSC(C)=O)sc2cc(OC)ccc21	10µM*	?	-1.2%
CC(=O)N1CCC2(CC1)CN(c1ccccc1)C2	-0.6%	17.2%	-2.3%
O=C(N/N=C/c1ccc(-c2ccc(S(=O)(=O)Nc3ncccn3)cc2)o1)c1cc2ccccc2cc1O	1.0%	6.0%	-4.9%
Cc1ccc(C)c(NC(=O)CCC(=O)N/N=C/c2cc([N+](=O)[O-])ccc2O)c1	5.62µM*	?	-0.3%
Cc1ccc(CCNC(=O)c2cc(-c3ccncc3)nc3ccccc23)cc1	14.7%	1.4%	·
N#C/C(=C\c1ccc(N2CCOCC2)o1)c1ccccc1	?	20µM*	0.3%
N/C(Cc1ccc([N+](=O)[O-])cc1)=N\OC(=O)c1ccc(Br)cc1	-64.6%	?	-3.9%
Cc1nc2ccccn2c1C(=O)NC1CCCc2ccccc21 (stereo unspecified)	?	12.6µM*	0.8%
C#Cc1ccc([C@@H]2C=C(C(=O)NC3CC3)O[C@H](OCCCCO)C2)cc1	44.5%	7.7%	·
CCOC(=O)c1c(NC(=O)CN(CC)CC)sc2c1CCC2	12.6µM*	?	2.0%
O=C(Nc1nnc(-c2ccco2)o1)C1CCCCC1	?	?	-3.0%
C/C(=N/NC(=O)CCCOc1ccc(Cl)cc1Cl)c1ccc(C)o1	-40.5%	?	0.5%
COc1cc(/C=C/C(=O)N2CCC=CC2=O)cc(OC)c1OC	3.55µM*	7.94µM*	-9.5%
COc1cc(/C=C2\CC/C(=C\c3cc(OC)c(OC)c(OC)c3)C2=O)cc(OC)c1OC	14.9%	-7.2%	-2.6%
COc1ccc(CNc2nc3ccccc3n2CCN2CCCCC2)c(OC)c1	12.6µM*	-22.3%	-5.0%
O=C(NCc1cccnc1)c1ccc([N+](=O)[O-])o1	-37.9%	-21.4%	-2.8%
O=C(/C=C/c1ccccc1)c1ccc2c3c(cccc13)CC2	12.6µM*	15.8µM*	·
S=C(Nc1ccccc1Cl)Nc1ccc(Cl)cc1Cl	-35.2%	1.2%	-2.5%
CCN(CC(=O)Nc1ccccc1C(=O)Nc1ccccc1)Cc1nc2ccccc2c(=O)[nH]1	3.55µM*	?	0.4%
CCOP(=O)(NC(c1ccccc1)c1nc2ccccc2[nH]c1=O)OCC (stereo unspecified)	16.2%	3.4%	·
O=C(CSc1nc2ccccc2s1)Nn1cnnc1	7.4%	-12.9%	0.5%
CCN(CC)C(=O)C1CCCN(Cc2nc(-c3cccs3)no2)C1 (stereo unspecified)	37.1%	-8.6%	2.7%
O=C(N/N=C/c1ccccn1)c1ccc(Cl)c(Cl)c1	?	0.631µM*	·
C(=N\Nc1nc2ccccc2[nH]1)/c1ccccn1	0.562µM*	1.12µM*	12.6µM*
Cc1nc2ccc(Br)cn2c1C(=O)N/N=C\c1ccccc1[N+](=O)[O-]	?	-18.2%	1.7%
SMILES	RORg inh	VP16 counter	KinaseGlo FLuc
O=C(NC(=S)Nc1ccccc1N1CCN(C(=O)c2ccccc2)CC1)c1ccccc1F	12.6µM*	?	·
Cc1ccccc1NC(=O)NCCc1ccc(Cl)cc1	-17.8%	4.1%	-0.1%
Cc1ccc(C)c(NC(=S)NNC(=O)c2csc3c2CCC(C)C3)c1 (stereo unspecified)	5.01µM*	-24.0%	-7.0%
Cc1cccc2cc(CN(Cc3cccs3)C3(c4nnnn4C4CCCC4)CCCC3)c(=O)[nH]c12	7.5%	-0.7%	2.4%
S=C(NCC1CCCO1)Nc1ccc(Cl)cc1Cl (stereo unspecified)	15.8µM*	?	1.6%
Cc1nn(Cc2ccc(Cl)cc2)c(C)c1NC(=O)C(c1ccccc1)c1ccccc1	11.2µM*	-0.9%	0.5%
N/C(Cc1ccc([N+](=O)[O-])cc1)=N\OC(=O)c1ccccc1Br	?	11.2µM*	1.4%
Cc1ccc(NC(=O)C(=O)NCC2CCCO2)cc1 (stereo unspecified)	-14.3%	-20.1%	-5.0%
COC(=O)C(C(C)=O)C1c2ccccc2C=C(C)N1C(=O)OC (stereo unspecified)	·	·	-7.0%[7.66 µM]
Cc1ccsc1/C=N/Nc1nc2ccccc2s1	0.562µM*	0.891µM*	?
O=C(Nc1ccc(O)c(-c2nc3ccccc3s2)c1)c1cccs1	42.7%	2.3%	-0.3%
COc1ccc(OC2C(O)COC2/C=C/C#Cc2ccccc2)cc1 (stereo unspecified)	3.6%[10 µM]	21.2%[10 µM]	·
O=C(/C=C/c1ccccc1)NC(=S)NNC(=O)c1cnccn1	-2.0%	-3.9%	·
CNC(=O)c1[nH]cnc1C(=O)Nc1cccc(OC)c1	7.08µM*	14.1µM*	5.0%
CC(=O)NC(NC(=S)Nc1ccc(N=Nc2ccccc2C)cc1C)C(Cl)(Cl)Cl (stereo unspecified)	22.8%	3.3%	-5.8%
Cc1cnn(C(=S)NCC2CCCO2)c1 (stereo unspecified)	14.1µM*	?	-3.2%
COCCNC(=S)N1CCN(C/C=C/c2ccccc2)CC1	?	-8.4%	4.8%
O=C(COc1cccc(Br)c1)NN=C1c2ccccc2-c2ccccc21	20µM*	?	-0.6%
COc1ccc(OC)c(N=C2C(=O)Nc3ccccc32)c1	?	-0.7%	-1.5%
CCN(Cc1ccc(NC(C)=O)cc1)CC1CCCN(CCc2cccc(OC)c2)C1 (stereo unspecified)	2.7%	-9.3%	·
Cc1ccc(Nc2cc(C)nc3c(C)cccc23)cc1	-20.6%	-0.1%	·
O=S(=O)(Nc1ccc(Cl)nn1)c1ccccc1	-4.3%	5.1%	5.7%
COc1ccc(/C=C2\SC(=S)N(CCCC(=O)N3CCCCC3CCO)C2=O)cc1 (stereo unspecified)	2.24µM*	3.55µM*	·
OC1OC[C@H](O)[C@@H](O)[C@H]1O (stereo partly specified)	3.1%	0.1%	·
O=C(CCCN1C(=O)/C(=C/c2ccccc2)SC1=S)N1CCOCC1	-37.8%	?	·
SMILES	RORg inh	VP16 counter	KinaseGlo FLuc
COc1ccc(Cc2nnc(NC(=O)CSc3ccccc3)s2)cc1OC	-44.8%	-4.1%	-0.9%
Cc1c(S(=O)(=O)N2CCN(c3cccc(Cl)c3)CC2)c(=O)n(C)c(=O)n1C	-13.9%	-12.8%	·
CCc1ccc(N(CC(=O)N2CCOCC2)S(C)(=O)=O)cc1	3.0%	-2.7%	·
COc1ccc(Cn2cnc3c(N)c(C)c(C)cc32)cc1	-26.7%	-14.7%	-2.0%
c1ccc(-c2c(-c3ccccc3)n(Cc3ccco3)c3ncnc(NCCCn4ccnc4)c23)cc1	-28.9%	15.8µM*	-0.5%
CC(C)n1c(O)c(N=NC(=O)c2ccccc2NS(=O)(=O)c2cccs2)c2ccccc21	-5.7%	-2.0%	2.3%
COC(=O)C1=C[C@@H](C(=O)OC)[C@H]2C3=C(C(=O)[C@@]2(C)NC(=O)c2ccccc2)[C@H](C)C(C(=O)OC)=C(C(=O)OC)[C@@H]3C1	-0.4%	-0.4%	·
CC(=O)OCC1OC(n2cnc3c(=O)[nH]cnc32)C(OC(C)=O)C1OC(C)=O (stereo unspecified)	-8.7%	-8.6%	-3.0%
COc1cc(-c2nc3c4ccccc4nc(=S)n3[nH]2)cc(OC)c1OC	1.41µM*	1.41µM*	·
COc1cc(C(F)(F)F)nc(-c2ccccn2)n1	-32.0%	1.1%	-4.6%
Cc1ccc(S(=O)(=O)N(C)C)cc1NC(=S)NC(C)CCCC(C)C (stereo unspecified)	17.8µM*	?	4.2%
COc1cccc(NC(=O)Nc2cccc(C)n2)c1	9.2%	-11.1%	·
CCN1C(=O)/C(=C/c2cccs2)N(C)C1=S	-6.3%	2.4%	-0.6%
Cc1ccc(/C=N/NC(=O)NC23CC4CC(CC(C4)C2)C3)o1	30.5%	3.0%	·
CC(=O)c1c(C)[nH]c(C(=O)CSc2nnc3ccccn23)c1C	32.7%	2.1%	-1.9%
CCN1CCN(C(CNS(=O)(=O)c2ccc(C)cc2)c2ccccc2)CC1 (stereo unspecified)	-18.4%	-2.6%	·
Cc1nc2ccccc2c(=O)n1/N=C/c1cccs1	32.9%	?	-0.8%
CCCCNc1nc(C)nc2c1nc(-c1ccccc1)n2C1CCN(Cc2ccccc2)C1 (stereo unspecified)	11.2µM*	-11.6%	0.9%
O=C(c1ccc(Cl)cc1Cl)N1CCSCC1	-15.8%	0.8%	·
